Results: PubChem BioAssay AID1851 (National Center for Advancing Translational Sciences (NCATS), 2009)
About 5,700 (36%) of roughly 16,000 compounds were called active. About 24% were inconclusive and are not listed. Calls follow the shape of the dose curve; as a rule, active = well fitted curve in the direction sought with a large enough effect; inconclusive = small, poorly fitted or top-dose-only effect, or effect the other way; inactive = no such curve, though single readings can be large or run the other way. The list shows a part of the results. Square brackets hold non-standard residues; d marks the D form. Peptide text beside a SMILES is read from it.

target: Cytochrome P450 1A2 (Homo sapiens) (UniProt P05177); assay: Cytochrome panel assay with activity outcomes; conditions: recombinant CYP, pro-luciferin dealkylation, luminescence, p450-cyp1a2; series mostly up to 57.1 µM; activity, negative = inhibition: at the top concentration
Sequence (P05177 whole entry, looked up): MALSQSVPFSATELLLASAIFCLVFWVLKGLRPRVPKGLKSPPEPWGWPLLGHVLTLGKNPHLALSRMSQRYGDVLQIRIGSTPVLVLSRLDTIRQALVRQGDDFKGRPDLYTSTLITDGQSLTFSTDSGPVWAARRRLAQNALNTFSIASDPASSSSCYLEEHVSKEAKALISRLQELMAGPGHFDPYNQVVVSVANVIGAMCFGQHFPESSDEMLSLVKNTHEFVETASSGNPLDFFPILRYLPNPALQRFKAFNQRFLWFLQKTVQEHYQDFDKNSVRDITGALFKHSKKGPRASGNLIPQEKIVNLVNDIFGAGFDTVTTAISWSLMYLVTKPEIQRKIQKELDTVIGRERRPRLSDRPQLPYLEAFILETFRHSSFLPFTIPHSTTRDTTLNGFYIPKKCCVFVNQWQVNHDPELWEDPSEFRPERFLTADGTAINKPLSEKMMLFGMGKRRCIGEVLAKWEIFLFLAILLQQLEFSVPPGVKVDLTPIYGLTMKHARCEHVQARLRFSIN
% is scaled to controls: 0 for no effect and ±100 for the full control effect.

activity, negative = inhibition, inactive:
CO[C@@H]1COC(=O)[C@H](C)NC(=O)C/C=C\[C@@H](C)[C@@H](NS(=O)(=O)c2ccc(C)cc2)COC(=O)C/C=C\[C@@H]1C -6.59% [at 11.4 µM]
O=C1CCC=C1[C@@H](O)CCc1ccccc1 -4.4% [at 11.4 µM]
NC(=O)c1ccc[n+](CC(=O)OCCC23CC4CC(CC(C4)C2)C3)c1 2.04%
CC1CCN(c2cc(N3CCC(C)CC3)c([N+](=O)[O-])cc2/C=C(\C#N)c2nn(-c3ccccc3)c(N)c2C#N)CC1 3.3%
Cc1c(NC(=O)C2CCN(S(=O)(=O)c3ccc(Cl)cc3)CC2)c(=O)n(-c2ccccc2)n1C 15.2%
Nc1nc(SCc2ccc([N+](=O)[O-])cc2)c2ncn([C@@H]3O[C@@H](CO)[C@@H](O)[C@H]3O)c2n1 -8.58%
CS(=O)(=O)c1ccc(Cn2c3c(c4cc(F)cc(F)c42)CCC[C@H]3CC(=O)O)cc1 5.15%
O=C1C2ON(c3ccccc3)C(c3ccncc3)C2C(=O)N1c1ccccc1 (configuration not stated) -24.3%
CC1(C)[C@@H]2CC[C@@](C)(C2)[C@H]1OC(=O)c1ccccc1C(=O)O 2.82% [at 11.4 µM]
c1ccc2c(CC3NCCN3)cccc2c1 -7.37% [at 11.4 µM]
O=C(O)c1cc(S(=O)(=O)N2CCCCC2)ccc1F 14.6%
COc1ccc(CC(=O)Nc2ccc(-c3noc(-c4cccc(OC)c4)n3)cc2)cc1 -14.6%
COC(=O)COc1ccc(/C=C2/SC(=O)N(CC(=O)N3CCCC3)C2=O)cc1Br 5.15%
O=[N+]([O-])C(/C=C(\Cl)[N+](=O)[O-])=C1N(Cc2ccc(Cl)nc2)CCN1Cc1ccc(Cl)nc1 -20%
O=C(O)[C@@H](O)Cc1ccccn1 -9.06% [at 11.4 µM]
CSc1ccccc1N1CCN(C(=O)Nc2ccc3c(c2)NC(=O)CO3)CC1 -15.6%
CC(C)OCCCN1C(=O)c2ccccc2C1C(=O)NC1CCCCC1 (configuration not stated) -5.24%
COc1ccc(N2CCN(C(=S)Nc3cc(C)cc(C)c3)CC2)cc1 -5.23%
C=CC[C@H](N)C(=O)O -2.54%
O=C(O)CC1(C(=O)O)CCCCC1 5.1% [at 2.29 µM]
NC(=O)c1nnn(Cc2cc(Cl)c(C(=O)c3ccc(Cl)cc3)c(Cl)c2)c1N -2.19% [at 2.29 µM]
COc1cc(C2C(C#N)=C(N)N(Nc3ccccc3)C3=C2C(=O)CC(C)(C)C3)ccc1OCc1ccccc1 (configuration not stated) -22.4%
N#CC(CC(=O)O)=C(c1ccccc1)c1ccccc1 -14.5% [at 2.29 µM]
N=c1nc(N)nc(N)n1-c1ccc(S(N)(=O)=O)cc1 -3.8% [at 2.29 µM]
COc1ccc(C2Nc3ccccc3C(=O)N2Cc2ccco2)cc1COc1ccc([N+](=O)[O-])cc1 (configuration not stated) -16.8%
CCC(C)(C(=O)NC1CCCC1)N(Cc1ccco1)C(=O)c1ccccn1 (configuration not stated) -21.7%
CN1CCN(/C=N/C2=C(C#N)C(c3ccccc3)C3=C(CC(C)(C)CC3=O)O2)CC1 (configuration not stated) -16.3%
COC(=O)CC1C(=O)NCCN1C(=O)Nc1ccc(Cl)cc1 (configuration not stated) -14.1%
O=C(NCc1ccc(F)cc1)C(c1ccncc1)N(C(=O)c1csnn1)C1CC1 (configuration not stated) -14.7%
CC1CN(C2CCN(C(=O)c3cccc(Cl)c3)CC2)CC(C)O1 (configuration not stated) -4.5%
Cc1nc(N=Nc2cc(S(=O)(=O)O)ccc2S(=O)(=O)O)c(COP(=O)(O)O)c(C=O)c1O -11.6%
CC(C)(C)N1C(=O)[C@H]2[C@H]3[C@H](O)[C@H](O)C/C(=N/OC[C@@H](O)COCc4ccco4)[C@H]3CC[C@@H]2C1=O -7.06% [at 11.4 µM]
O=C(CCN1CCCCC1)N1CCc2c([nH]c3ccccc23)[C@H]1c1cccnc1 -19.7% [at 2.29 µM]
CO[C@@H]1COC(=O)[C@H]2CCCN2C(=O)[C@@H](C)COC(=O)C/C=C\[C@H]1C 1.25% [at 11.4 µM]
CO/N=C(\C(=O)N[C@@H]1C(=O)N2C(C(=O)O)=C(COC(N)=O)CS[C@@H]12)c1ccco1 -6.52% [at 25.6 µM]
NC(=O)C1(N2CCCCC2)CCN(C(=S)Nc2ccc(Cl)cc2)CC1 -4.97%
CO[C@H]1COC(=O)[C@@H](CCSC)NC(=O)C/C=C\[C@@H](C)[C@H](OC)COC(=O)[C@@H](OCc2ccccc2)/C=C\[C@@H]1C -4.15% [at 11.4 µM]
CC[C@@H]1CC(=O)N(SC[C@H](N)C(=O)O)C1=O -14.7% [at 11.4 µM]
CC[C@](N)(C(=O)O)C(C)C -14.6% [at 11.4 µM]
O=S(=O)(c1ccccc1)N1CCC2(CCCN(c3cccc(-c4ccccc4)c3)C2)CC1 1.5%
CCn1c(CC(=O)Nc2ccc(C)cc2)nnc1SCC(=O)NCCc1ccccc1 12.5%
CCOc1cc(NC(=O)c2ccccc2[N+](=O)[O-])c(OCC)cc1NC(=O)CC(C)C -11.8%
N[C@H](CO)C(=O)NCC(=O)O (H-[dS]-Gly-OH) 3.56% [at 2.29 µM]
CCOC(=O)C1CCCN(S(=O)(=O)c2ccccc2)C1 (configuration not stated) -11.5%
CN(Cc1cnc2nc(N)nc(N)c2n1)c1ccc(C(=O)N[C@H](CCC(=O)O)C(=O)O)cc1 -7.75% [at 25.6 µM]
O=C(CCn1nc(-c2ccc(Cl)cc2)ccc1=O)N1CCOCC1 -24%

AC50, active:
COc1ccc(CNc2ncnc3ccc(-c4ccccc4C#N)cc23)c(OC)c1 6.31 µM
Cn1c(=O)c2cn(-c3ccccc3)cc2n(C)c1=O 1.78 µM
CCOC(=O)c1cc(-c2ccccc2)sc1NC(=O)c1ccc(OC)cc1 8.91 µM
Cc1ccc(OCCOCCn2ccnc2)c(Br)c1 0.282 µM
CCOC(=O)c1cccc2c1-c1ccccc1/C2=N/O 1.58 µM
Cc1ccc(N(CCC#N)C(=O)CSc2ccc3c(c2)OCCO3)cc1 2 µM
CN(Cc1ccco1)c1ccnc(-c2cccnc2)n1 0.794 µM
CCc1cc2c(NCCO)ncnc2s1 6.31 µM
Fc1ccc(CSc2ncnc3sc4c(c23)CCCC4)cc1 4.47 µM
COc1ncc2nc(-c3ccc(F)cc3)c(=O)n(C)c2n1 0.501 µM
O=C(O)/C(=C/c1c(C(=O)O)[nH]c2cc(Cl)cc(Cl)c12)c1ccccc1 12.6 µM
O=C(Nc1cccc2ncccc12)c1ccc(-c2ccc(Br)cc2)o1 0.501 µM
CCN(CC)S(=O)(=O)c1ccc(C(=O)NC2=C(C(=O)OC)SCC2)cc1 12.6 µM
O=C(Oc1cccc(Br)c1)c1cccnc1 12.6 µM
O=C(Nc1ccccc1)OCc1cc(-c2ccc(Cl)cc2)on1 0.562 µM
Cc1ccc(OCC(O)CNC(=O)c2ccccc2C(=O)O)cc1 (configuration not stated) 14.1 µM
O=C(N/N=C/c1ccc(Cl)cc1)Nc1ccccc1 10 µM
O=C(Nc1ccc(F)cc1)c1ccc(-n2ccnc2)nc1 0.501 µM
COc1cc(OC)c2cc(-c3ccncc3)cnc2c1 0.2 µM
c1ccc(CNc2ncnc3ccc(-c4cccnc4)cc23)cc1 0.126 µM
CN(Cc1ccco1)c1cc(-c2ccc3c(c2)OCO3)ncn1 0.501 µM
O=C(COC(=O)c1cccnc1)c1ccc(Cl)c(Cl)c1 0.891 µM
CN1CCN(c2ncncc2-c2ccc(N(C)C)cc2)CC1 12.6 µM
Cn1c(=O)c(-c2ccccc2)nc2cnc(N3CCNCC3)nc21 12.6 µM
COc1ccc2c(c1)CCc1sc(NC(=O)c3ccc(C)cc3)nc1-2 4.47 µM
O=C(c1ccc(C(F)(F)F)cc1)c1c[nH]c(C(=O)NCCCn2ccnc2)c1 2 µM
Cc1cc(C)c(C#N)c(SCS(=O)c2ccc(C(C)(C)C)cc2)n1 (configuration not stated) 20 µM
CCN(Cc1ccncc1)C(=O)[C@@H](CO)c1ccccc1 15.8 µM
Cc1noc(C)c1-c1nccc(N2CCOCC2)n1 0.631 µM
CNC(=O)NC(=S)NC(=O)c1ccc(OC)cc1 10 µM
c1ccc2cc(-c3cc(-c4cc(-c5ccc6ccccc6c5)on4)no3)ccc2c1 1.58 µM
Cc1nn(-c2nc3ccccc3[nH]2)c(N)c1-c1ccc(Cl)cc1 5.62 µM
O=C(NCCCCc1ccccc1)C1CC(c2ccccc2[N+](=O)[O-])=NO1 (configuration not stated) 2.24 µM
C(=N\n1cnnc1)/c1cccn1-c1ccccc1 8.91 µM
NC1CCN(c2cccc(Cl)n2)CC1 15.8 µM
CCCCNc1nc(SC)nc2nc[nH]c12 0.316 µM
Cc1ccc(N=C/C(C(=O)C(F)(F)F)=C(\O)c2cccs2)cc1 12.6 µM
CCOc1ccc(C2=Nn3c(nnc3-c3ccco3)SC2)cc1 2 µM
CSC1=N/C(=C\c2ccc3c(c2)OCO3)C(=O)S1 1 µM
CCNc1ccc(Br)cc(C(=O)/C=C/c2ccc3c(c2)OCO3)c1=O 22.4 µM
Cc1ccc2nc(Nc3nc(-c4ccccc4)cc(=O)[nH]3)nc(C)c2c1 4.47 µM
CCCCCn1c(=O)c(C(=O)c2ccccc2)nc2ccccc21 0.708 µM
Cc1ccc(C(=O)Nc2ccc(Cc3ccncc3)cc2)cc1[N+](=O)[O-] 0.282 µM
CCc1c(O)nc2sc3ccccc3n2c1=O 15.8 µM
Cc1cccc(NC(=S)N/N=C/c2ccc([N+](=O)[O-])s2)c1 1.41 µM
Cn1c(=S)c2[nH]c(SCCCc3ccccc3)nc2n(C)c1=O 3.16 µM
